Data: PubChem BioAssay (EPA / NIEHS)
Several values for one entry are separate records, joined by “and”; a condition that tells them apart may be missing. Equal values may be shown once. Records with an inconclusive call do not appear. More than one record can exist for a structure, and the calls need not agree. Activity calls are given as the source filed them. Rule for the calls, unless noted: active = hit-call score of the fitted dose curve at least 0.9, where 1 is the maximum; inconclusive = response in the unintended direction; inactive = score below 0.9.

Tests used:
[1] = ATG_M_32_XSP2: Attagene TRANS-FACTORIAL Multi-Species (XSP2) HepG2 Assay for M19 Transcription Factor (Internal Marker) (AID 2283826)
Description: ATG_XSP2_multi-species_TRANS is a cell-based, multiplexed assay created by modifying the existing Attagene TRANS-FACTORIAL system to include a panel of nuclear receptors from some or all the following species: human (Homo sapiens), mouse (Mus musculus), frog (Xenopus laevis), zebrafish (Danio rerio), chicken (Gallus gallus), and turtle (Chrysemys picta). The ECOTOX-FACTORIAL format uses HepG2, a human liver cell line, with measurements taken at 24 hours after chemical dosing in a 24-well plate. Xsp2 included 3 nM 6-alpha-fluorotestosterone and 1.5 nM norgestrel to stimulate the androgen receptor.ATG_M_32_XSP2 is one of 29 assay components measured or calculated from the ATG_XSP2_multi-species_TRANS assay. It is designed to make measurements of mRNA induction, a form of inducible reporter, as detected with fluorescence intensity signals by Reverse transcription polymerase chain reaction (RT-PCR) and Capillary electrophoresis technology.This assay endpoint, ATG_M_32_XSP2, was analyzed in the positive analysis fitting direction relative to DMSO as the negative control and baseline of activity. […] Furthermore, this assay endpoint can be referred to as a secondary readout, because this assay has produced multiple assay endpoints where this one serves a background control function. […]
Human liver HepG2 cells are transiently transfected with multiple reporter transcription units (MRTUs) in 6-well plates using FuGene 6 reagent (Roche; 3 ml FuGene/1 mg DNA). […] A major difference between the CIS and TRANS system is that in CIS activities of endogenous TFs are measured, whereas the TRANS assay evaluates changes in activities of exogenous, chimeric NR-Gal4 proteins. […] The fragments were purified using Qiaquick PCR columns (Qiagen), analyzed on an ABI 3130xL genetic analyzer (Applied Biosystems) with peak positions identified by using a set of X-rhodamine (ROX)-labeled MapMarker1000 molecular weight standards (BioVentures). […]

[2] = target: Estrogen receptor (Homo sapiens) (UniProt P03372); experiment: ATG_hERa_XSP2: Attagene TRANS-FACTORIAL Multi-Species (XSP2) HepG2 Assay for human Estrogen Receptor (ERa) (AID 2283827)
Sequence of Estrogen receptor (Homo sapiens) (P03372 whole entry, looked up, the tested form may be a part): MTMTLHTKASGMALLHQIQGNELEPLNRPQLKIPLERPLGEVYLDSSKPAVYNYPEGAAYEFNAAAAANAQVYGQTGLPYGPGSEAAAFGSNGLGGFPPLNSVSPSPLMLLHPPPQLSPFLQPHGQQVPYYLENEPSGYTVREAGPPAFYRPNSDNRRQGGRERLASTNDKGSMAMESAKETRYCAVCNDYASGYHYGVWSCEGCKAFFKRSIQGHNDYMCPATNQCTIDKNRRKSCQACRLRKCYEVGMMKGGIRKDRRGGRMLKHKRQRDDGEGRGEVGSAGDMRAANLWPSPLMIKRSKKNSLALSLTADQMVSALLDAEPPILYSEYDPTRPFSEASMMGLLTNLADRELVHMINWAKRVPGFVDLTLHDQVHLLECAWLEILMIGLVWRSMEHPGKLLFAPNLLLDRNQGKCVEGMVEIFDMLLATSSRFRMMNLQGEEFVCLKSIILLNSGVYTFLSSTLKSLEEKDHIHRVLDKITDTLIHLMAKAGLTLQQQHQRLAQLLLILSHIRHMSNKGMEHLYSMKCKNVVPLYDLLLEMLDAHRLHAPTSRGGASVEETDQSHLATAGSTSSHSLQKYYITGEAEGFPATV
Method in brief: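 Trans-activation of exogenous human ERa-Gal4 chimera read in HepG2 as reporter transcript after 24 h exposure; medium included 3 nM 6-alpha-fluorotestosterone and 1.5 nM norgestrel. Quantified by RT-PCR with capillary electrophoresis, positive-direction fitting against DMSO.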

[3] = system: frog Estrogen Receptor (ER2), gene 100174814; experiment: ATG_frER2_XSP2: Attagene TRANS-FACTORIAL Multi-Species (XSP2) HepG2 Assay for frog Estrogen Receptor (ER2) (AID 2283828)
Method in brief: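 Read-out: reporter transcript levels by RT-PCR with 6-FAM primer extension, HpaI digestion and capillary electrophoresis, scored as induction over DMSO control. Transfected HepG2 carrying Xenopus ER2–GAL4 chimera; compounds incubated 24 h.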

[4] = target: Peroxisome proliferator-activated receptor gamma (Homo sapiens) (UniProt P37231); experiment: ATG_hPPARg_XSP2: Attagene TRANS-FACTORIAL Multi-Species (XSP2) HepG2 Assay for human Peroxisome Proliferator-activated Receptor gamma (PPARg) (AID 2283829);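 note: actives raise reporter mRNA above DMSO so AC50 reflects PPARg activation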
Sequence of Peroxisome proliferator-activated receptor gamma (Homo sapiens) (P37231 whole entry, looked up, the tested form may be a part): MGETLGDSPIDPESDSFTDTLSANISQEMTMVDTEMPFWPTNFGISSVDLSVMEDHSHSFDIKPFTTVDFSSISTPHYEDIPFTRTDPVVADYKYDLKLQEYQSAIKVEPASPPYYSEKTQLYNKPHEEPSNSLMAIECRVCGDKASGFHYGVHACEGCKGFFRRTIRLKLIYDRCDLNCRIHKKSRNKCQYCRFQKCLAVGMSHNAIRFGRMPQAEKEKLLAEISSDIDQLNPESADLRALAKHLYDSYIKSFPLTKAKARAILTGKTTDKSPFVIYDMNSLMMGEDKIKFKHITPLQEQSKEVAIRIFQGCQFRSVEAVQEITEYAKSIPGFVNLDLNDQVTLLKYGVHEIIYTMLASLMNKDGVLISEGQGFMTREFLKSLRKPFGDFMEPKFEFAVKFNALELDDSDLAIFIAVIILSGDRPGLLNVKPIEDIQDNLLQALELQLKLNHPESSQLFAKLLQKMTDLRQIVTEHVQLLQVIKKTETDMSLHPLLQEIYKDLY
Method in brief: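 Reporter transcripts were measured by RT-PCR, fluorescent labeling, HpaI digestion and capillary electrophoresis, relative to DMSO, 24 h post-dosing. Transiently transfected HepG2 expressed NR-Gal4 chimeras regulating GAL4-UAS reporters; medium contained 3 nM 6-alpha-fluorotestosterone plus 1.5 nM norgestrel.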

[5] = target: mouse Peroxisome Proliferator-activated Receptor gamma (PPARg), Pparg (gene 19016) (UniProt P37238); experiment: ATG_mPPARg_XSP2: Attagene TRANS-FACTORIAL Multi-Species (XSP2) HepG2 Assay for mouse Peroxisome Proliferator-activated Receptor gamma (PPARg) (AID 2283830);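 note: hits are gains in reporter mRNA above DMSO so AC50 marks activation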
Sequence of mouse Peroxisome Proliferator-activated Receptor gamma (PPARg), Pparg (gene 19016) (P37238 whole entry, looked up, the tested form may be a part): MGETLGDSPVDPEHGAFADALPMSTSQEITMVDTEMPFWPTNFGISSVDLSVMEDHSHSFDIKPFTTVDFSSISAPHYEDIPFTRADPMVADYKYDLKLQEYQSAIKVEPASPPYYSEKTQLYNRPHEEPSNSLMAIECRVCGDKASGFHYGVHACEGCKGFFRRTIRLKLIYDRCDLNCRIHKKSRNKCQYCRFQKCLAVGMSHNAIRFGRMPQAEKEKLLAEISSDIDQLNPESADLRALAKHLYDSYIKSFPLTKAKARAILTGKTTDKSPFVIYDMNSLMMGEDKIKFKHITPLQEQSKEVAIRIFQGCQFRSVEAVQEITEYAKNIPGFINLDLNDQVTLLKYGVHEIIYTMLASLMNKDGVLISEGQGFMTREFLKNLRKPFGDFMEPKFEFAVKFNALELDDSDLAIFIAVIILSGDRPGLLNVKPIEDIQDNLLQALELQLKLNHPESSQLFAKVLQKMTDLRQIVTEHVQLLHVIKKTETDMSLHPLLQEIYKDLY
Method in brief: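 Multiplexed TRANS reporter readout: after 24 h chemical exposure of transfected HepG2 cells (with 3 nM 6-alpha-fluorotestosterone, 1.5 nM norgestrel present), RNA reverse-transcribed, amplified, 6-FAM-labelled and resolved by capillary electrophoresis; mouse PPARg-Gal4 induction scored against DMSO.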

[6] = target: Nuclear receptor subfamily 1 group I member 2 (Mus musculus) (UniProt O54915); experiment: ATG_mPXR_XSP2: Attagene TRANS-FACTORIAL Multi-Species (XSP1) HepG2 Assay for mouse Pregnane X Receptor (PXR) (AID 2283831)
Sequence of Nuclear receptor subfamily 1 group I member 2 (Mus musculus) (O54915 whole entry, looked up, the tested form may be a part): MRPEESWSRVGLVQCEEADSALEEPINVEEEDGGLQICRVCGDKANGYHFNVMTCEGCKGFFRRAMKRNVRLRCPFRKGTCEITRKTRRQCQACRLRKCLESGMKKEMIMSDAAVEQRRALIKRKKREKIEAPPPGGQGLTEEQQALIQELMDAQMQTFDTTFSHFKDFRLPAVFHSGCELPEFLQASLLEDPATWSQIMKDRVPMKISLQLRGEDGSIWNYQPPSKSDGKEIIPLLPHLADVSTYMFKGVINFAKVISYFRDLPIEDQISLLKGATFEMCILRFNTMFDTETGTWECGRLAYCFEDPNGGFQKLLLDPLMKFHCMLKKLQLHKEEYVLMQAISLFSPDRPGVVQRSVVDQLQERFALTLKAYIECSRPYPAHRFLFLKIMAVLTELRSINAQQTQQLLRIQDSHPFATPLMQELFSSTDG
Method in brief: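 Reporter transcripts measured after 24 h dosing by RT-PCR with 6-FAM labelling, HpaI digestion and capillary electrophoresis. Transiently transfected HepG2 with NR-Gal4 chimeras; increase over DMSO baseline scored.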

[7] = target: zebrafish Thyroid Hormone Receptor alpha (TRa), thraa (gene 30670) (UniProt Q98867); experiment: ATG_zfTRa_XSP2: Attagene TRANS-FACTORIAL Multi-Species (XSP1) HepG2 Assay for zebrafish Thyroid Hormone Receptor alpha (TRa) (AID 2283832);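 note: actives raise zebrafish TRa-Gal4 reporter transcript above DMSO baseline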
Sequence of zebrafish Thyroid Hormone Receptor alpha (TRa), thraa (gene 30670) (Q98867 whole entry, looked up, the tested form may be a part): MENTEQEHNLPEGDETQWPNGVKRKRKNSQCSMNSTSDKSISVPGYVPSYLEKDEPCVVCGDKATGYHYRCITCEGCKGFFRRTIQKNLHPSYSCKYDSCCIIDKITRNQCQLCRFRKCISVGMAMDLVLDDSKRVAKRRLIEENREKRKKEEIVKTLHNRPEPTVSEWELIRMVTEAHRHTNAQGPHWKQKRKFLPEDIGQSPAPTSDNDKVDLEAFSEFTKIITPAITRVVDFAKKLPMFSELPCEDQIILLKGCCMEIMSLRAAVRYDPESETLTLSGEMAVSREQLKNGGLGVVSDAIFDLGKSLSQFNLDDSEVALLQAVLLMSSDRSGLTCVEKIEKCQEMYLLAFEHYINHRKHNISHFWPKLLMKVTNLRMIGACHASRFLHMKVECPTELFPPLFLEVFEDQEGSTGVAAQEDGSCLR
Method in brief: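 Readout is reporter mRNA induction, quantified by RT-PCR and capillary electrophoresis with fluorescent labelling, after 24 h compound exposure of transiently transfected HepG2 cells carrying NR-Gal4 chimera reporters. Activity fitted upward relative to DMSO.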

[8] = system: zebrafish Peroxisome Proliferator-activated Receptor gamma (PPARg), gene 557037; experiment: ATG_zfPPARg_XSP2: Attagene TRANS-FACTORIAL Multi-Species (XSP2) HepG2 Assay for zebrafish Peroxisome Proliferator-activated Receptor gamma (PPARg) (AID 2283833);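 note: reporter mRNA from a zebrafish PPARg GAL4 chimera measured by RT-PCR and capillary electrophoresis; actives increase reporter signal over DMSO so AC50 reflects activation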
Method in brief: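 After 24 h chemical exposure, RNA from transiently transfected HepG2 (chimeric NR-Gal4 TRANS reporters) was reverse-transcribed, PCR-amplified, 6-FAM-labelled, HpaI-cut and sized by capillary electrophoresis. Induction was scored in the positive direction relative to DMSO.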

[9] = system: turtle Thyroid Hormone Receptor, alpha (TRa), gene 101949057; experiment: ATG_trTRa_XSP2: Attagene TRANS-FACTORIAL Multi-Species (XSP1) HepG2 Assay for turtle Thyroid Hormone Receptor, alpha (TRa) (AID 2283834);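 note: hits raise reporter mRNA over the DMSO baseline so AC50 marks activators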
Method in brief: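 Turtle TRa-Gal4 chimera activity in transfected human HepG2 cells: reporter transcripts quantified by RT-PCR, 6-FAM labelling and capillary electrophoresis 24 h post-dosing; positive direction versus DMSO, medium containing 3 nM 6-alpha-fluorotestosterone and 1.5 nM norgestrel.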

[10] = ATG_M_61_XSP2: Attagene TRANS-FACTORIAL Multi-Species (XSP2) HepG2 Assay for M61 Transcription Factor (Internal Marker) (AID 2283835; active = hit-call score of the fitted dose curve at least 0.9, where 1 is the maximum; inactive = score below 0.9;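 note: active means a rise in signal above the DMSO baseline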)
Method in brief: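 Internal background marker, read as RT-PCR/capillary-electrophoresis reporter mRNA 24 h post-dose in transiently transfected HepG2 cells. Androgen receptor stimulated with 3 nM 6-alpha-fluorotestosterone plus 1.5 nM norgestrel; gain of signal versus DMSO analysed.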

Structure (SMILES) | outcome [1] | AC50 [2] | AC50 [3] | outcome [4] | outcome [5] | outcome [6] | outcome [7] | AC50 [8] | AC50 [4] | AC50 [5] | outcome [9] | outcome [10] | AC50 [6] | outcome [8]
CCC(C)(C)c1ccc(O)cc1 | inactive | 6.43 µM (active) and 3.44 µM (active) | 27.9 µM (active) and 3.07 µM (active) | inactive | inactive | inactive | inactive | 165 µM (active) and 100 µM (active) | – | – | – | – | – | –
O=S(=O)(c1ccc(O)cc1)c1ccc(O)cc1 | – | 1.87 µM (active) and 2.38 µM (active) | 26.9 µM (active) and 5.73 µM (active) | – | – | inactive | inactive | – | 8.88 µM (active) and 28.6 µM (active) | 33.1 µM (active) and 63.1 µM (active) | inactive | inactive | – | –
O=P(Oc1ccccc1)(Oc1ccccc1)Oc1ccccc1 | inactive | 1.44 µM (active) | 2.82 µM (active) | – | – | – | inactive | 9.78 µM (active) | 4.79 µM (active) | 5.79 µM (active) | inactive | inactive | 0.303 µM (active) | –
c1ccc2c(c1)Nc1ccccc1S2 | – | 12.7 µM (active) and 8.42 µM (active) | 16.7 µM (active) and 5.21 µM (active) | – | – | inactive | inactive | – | 22.2 µM (active) and 21.7 µM (active) | 27.6 µM (active) and 21.1 µM (active) | inactive | inactive | 4.49 µM (active) | inactive
CC(C)(C)c1ccc(O)cc1 | inactive | – | 14.9 µM (active) and 6.96 µM (active) | inactive | inactive | – | inactive | – | – | – | inactive | inactive | – | inactive
CCCCc1ccc(O)cc1 | – | 4.58 µM (active) and 3.47 µM (active) | 4.69 µM (active) and 2.33 µM (active) | – | – | inactive | inactive | – | 100 µM (active) | 74.6 µM (active) and 93.5 µM (active) | – | inactive | – | inactive
